# PfHsp90 set2 – growth inhibition of yeast expressing Plasmodium Hsp90; inhibition, % at 9.4 µM; S. cerevisiae expressing PfHsp90, BacTiter-Glo ATP, 48 h; yeast lacking PDR1 and PDR3 efflux regulators; AID 504621; actives 0.32% (n = 310,000);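 active = every replicate shows inhibition above about 80%, whatever the replicate mean, limit read from the data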;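 note: 0% = DMSO neutral controls and 100% = 20 µM radicicol positive controls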
# SKKanGAS inh – blocks kanamycin growth of S. pyogenes SKKanGAS strain; BacTiter-Glo, 6 h; inhibition, % at 7.5 µM; actives 1.3% (n = 300,000); AID 1662;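 active = mean replicate score, as percent of positive control median, at least 50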;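 note: strain carries kanamycin resistance gene driven by streptokinase promoter and grows in 40 µg/ml kanamycin; loss of luminescence reflects streptokinase promoter inhibition or plain growth inhibition; 0% = median of DMSO wells and 100% = positive control at its reference dose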
# tim23-1 inh – growth inhibitors of tim23-1 mutant yeast | S. cerevisiae tim23-1 growth, BacTiter-Glo luminescence, 24 h | inhibition, % at 20 µM | AID 463212 | actives 1.3% (n = 330,000);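 active = growth inhibition of the mutant yeast at or above 50%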;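 note: temperature-sensitive mutant grown at 25 °C; plate controls were DMSO-treated mutant yeast for no effect and medium wells lacking yeast for full effect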
# TIM10 inh – growth inhibitors of TIM10 yeast strain | S. cerevisiae TIM10 strain growth, BacTiter-Glo luminescence, 24 h | inhibition, % at 10 µM | actives 1.4% (n = 330,000);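 active = inhibition of 40% or more at the single tested concentration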;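 note: wild-type TIM10 isogenic control strain grown at permissive 25 °C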
# NALP1 inh – NALP1 inhibition. S. cerevisiae NALP1/ASC/caspase-1 growth, X-gal OD620, 72 h. inhibition, % at 10 µM. actives 0.61% (n = 280,000). AID 2071; in the data active = inhibition mostly above about 24%, no sharp cut-off; inactive = mostly below about 32%
# tim10-1 inh – tim10-1 yeast growth inhibition | S. cerevisiae tim10-1 ts strain growth, BacTiter-Glo, 24 h | inhibition, % at 20 µM | actives 2.2% (n = 330,000);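 active = inhibition of at least 40%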;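 note: mutant grown at 25 °C; 0% = DMSO wells with yeast and 100% = wells holding no yeast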
# tim10-1 conf – tim10-1 yeast growth inhibition, confirmed | shares compounds with tim10-1 inh | S. cerevisiae tim10-1 ts strain growth, BacTiter-Glo, 24 h | inhibition, % at 20 µM | actives 56% (n = 7,400) | AID 463213;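 active = inhibition of yeast growth at or above a set limit in either of two repeat tests at 20 µM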;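 note: tim10-1 mutant grown at permissive 25 °C to find synthetic lethal compounds; 0% = DMSO yeast wells and 100% = medium wells without yeast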
# tim10 confirm – TIM10 yeast growth inhibition, confirmed | shares compounds with TIM10 inh | S. cerevisiae tim10 strain growth, BacTiter-Glo luminescence, 24 h | inhibition, % at 10 µM | actives 63% (n = 4,600) | AID 463215;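 active = inhibition of yeast growth at or above a set limit in either of two replicates at 10 µM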;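 note: this counterscreen used the strain with wild-type TIM10; 0% = yeast with DMSO and 100% = medium wells lacking yeast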
# Active calls of the source: *; nt = not tested or not shown. A selection: hits, their analogues and other compounds. The true share with any hit is near 4.8%.
SMILES,PfHsp90 set2,SKKanGAS inh,tim23-1 inh,TIM10 inh,NALP1 inh,tim10-1 inh,tim10-1 conf,tim10 confirm
Cc1cc2ncn(-c3ncnc4scc(-c5ccccc5)c34)c2cc1C,-38.3,6.6,40.2,41.4*,5.8,49.6*,44.8*,36.8*
Cc1ccc(N(CC(=O)Nc2cccc(C)c2)S(=O)(=O)c2cccc3nonc23)cc1,-9.7,8.3,18.5,44.2*,-6.2,42.3*,33.2*,38.7*
Cc1cccc(OCCN2C(=O)C(=O)c3cccc(C)c32)c1,5.6,-6.3,31.0,10.2,27.1,12.7,nt,nt
CCN(C(=O)CN1CCCc2ccccc21)c1c(N)n(Cc2ccccc2)c(=O)[nH]c1=O,nt,nt,nt,nt,9.5,nt,nt,nt
CC(C)c1ccccc1NC(=S)NC(C)c1ccccc1 (stereo not given),9.0,-10.3,40.2,41.6*,nt,42.0*,22.8,16.8
CN1CCN(c2ccccc2NC(=O)c2ccc(-c3ccc(Cl)cc3Cl)o2)CC1,5.9,8.5,4.2,46.0*,30.9,56.0*,54.8*,48.2*
O=C(NC(=S)N1CCN(c2ccc(C(F)(F)F)cc2[N+](=O)[O-])CC1)c1cccs1,2.4,87.2*,47.0,40.0*,28.4,43.8*,21.1,9.2
O=C(NCc1ccc(Cl)cc1)C1CCCO1 (stereo not given),nt,-3.7,-10.7,-16.8,0.4,-2.1,nt,nt
Cc1ccccc1S(=O)(=O)Nc1cccnc1,8.6,-0.5,10.7,5.1,7.5,6.3,nt,nt
O=C(c1ccc(Oc2ccc(C(F)(F)F)cn2)cc1)N1CCN(c2ccccc2)CC1,-10.5,1.6,32.8,25.1,9.6,34.6,nt,nt
CCOC(=O)c1c(NC(=O)C2CCCN2S(=O)(=O)c2cccc3nsnc23)sc(C)c1C (stereo not given),-5.9,nt,nt,nt,nt,nt,nt,nt
CC(C)c1ccc(/C=C/C(=O)n2nnc3ccccc32)cc1,-30.5,1.8,31.4,49.7*,3.8,55.3*,51.5*,47.5*
CN(C)c1ccc(/C=N/NC(=S)NCc2ccccc2)cc1,nt,10.2,26.5,54.8*,-0.8,43.0*,32.0*,43.8*
Cc1ccc2nc(-c3ccc(Br)o3)oc(=O)c2c1,-1.4,3.1,49.6,48.4*,16.7,40.6*,34.6*,33.0*
CCCc1cc(-c2nc(-c3ccc(Cl)cc3)cs2)ccn1,-3.9,-9.0,29.6,51.1*,17.9,46.5*,44.8*,43.1*
CC(C)(C)c1ccc(-c2cc(-c3ccccc3O)[nH]n2)cc1,20.5,104.2*,43.2,40.9*,12.6,49.2*,42.1*,21.8
Cc1cc(NC(=O)COC(=O)C(Nc2ccc(C(F)(F)F)cc2Cl)C(C)C)no1 (stereo not given),15.3,28.6,42.9,50.0*,17.7,52.6*,23.2,43.4*
CCCCCC(=O)NNC(=S)NC(=O)c1cccc([N+](=O)[O-])c1,-9.4,-14.1,5.4,23.7,-0.5,22.4,nt,nt
Cc1cc(C)nc(N(C#N)Cc2ccccc2C)n1,-33.6,4.5,13.8,-6.9,-0.4,15.1,nt,nt
O=C(Nc1ccc(Cl)c(C(F)(F)F)c1)c1ccco1,-52.0,nt,43.5,51.2*,26.8,46.0*,56.0*,11.6
CCCCCCCC(=O)N/N=C/c1ccc([N+](=O)[O-])o1,nt,-0.6,43.1,49.4*,40.8,55.2*,56.3*,26.1
Cc1cc(OCC(=O)N2CCN(c3ccc(F)cc3)CC2)c2c(C)cc(=O)oc2c1,-10.6,-1.9,7.0,0.7,2.3,17.4,nt,nt
OCCOCCNc1ncnc2nc[nH]c12,-5.8,-0.1,8.7,2.6,nt,8.4,nt,nt
CCCOc1ccc(C(=O)C(CN2CCOCC2)c2ccccc2)cc1 (stereo not given),12.9,0.9,32.0,50.2*,-4.6,45.9*,46.4*,8.4
COc1ccc2nc(NC(=O)CN(c3ccc(C)cc3)S(=O)(=O)c3c(C)nn(C)c3C)sc2c1,nt,25.7,40.1,41.5*,18.7,44.7*,30.9*,44.1*

# Screening data from PubChem.
